# In PubChem BioAssay (EPA / NIEHS):
# Records with an inconclusive call do not appear. Activity calls are given as the source filed them. Rule for the calls, unless noted: active = hit-call score of the fitted dose curve at least 0.9, where 1 is the maximum; inactive = score below 0.9.
# Experiments:
# [1] = CCTE_Shafer_MEA_acute_AB: CCTE's Alamar Blue Assay for Cytotoxicity in the Neural Acute Assay, Shafer Lab (AID 2284069; active = hit-call score of the fitted dose curve at least 0.9, where 1 is the maximum;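 note: active compounds lower the viability signal compared with DMSO wells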)
# Method: CCTE_Shafer_MEA_acute assay is conducted using Axion Biosystems 48 well microelectrode array (MEA) plates and Maestro recording system. Each well of the MEA plate contains a grid of 16 microelectrodes embedded in the culture surface. Electrically active cells, such as neurons, can be cultured over the electrodes, and electrical activity in these cells can be recorded extracellularly. The spontaneous firing of neurons is captured from each electrode on a microsecond timescale providing both temporally and spatially precise data. […] The CCTE_Shafer_MEA_acute assay uses primary cultures of rat cortical neurons. As these cultures mature over time, neural networks develop functional activity and form cohesive networks in which electrical activity can be highly coordinated. […] It measures the resazurin reduction using fluorescence.Data from the assay component CCTE_Shafer_MEA_acute_AB was analyzed into 1 assay endpoint. This assay endpoint, CCTE_Shafer_MEA_acute_AB, was analyzed in the positive analysis fitting direction relative to DMSO as the negative control and baseline of activity. […]
# Metabolic activity was determined using the CellTiter Blue (CTB) assay (Promega Cat. #8081), following the manufacturer's instructions with the following modifications. […] Fluorescence was measured in a Fluorostar Optima fluorimeter using an excitation wavelength of 544 nm and an emission wavelength of 590 nm.
# [2] = UKN5_HCS_SBAD2_neurite_outgrowth: University of Konstanz (UKN) Leist Lab Neurite Outgrowth Assay in human iPSC-derived immature Dorsal Root Ganglia Neurons (UKN5) (AID 2284070); details: actives raise or lower the signal
# Outline: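 Human iPSC-derived immature DRG neurons (SBAD2) on Matrigel with CHIR99021 (1.5 uM), SU5402 (5 uM), DAPT (5 uM); compounds added 1 h post-seeding for 24 h. Calcein-AM neurite area imaged; bidirectional fit vs DMSO.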
# [3] = UKN2_HCS_IMR90_neural_migration: University of Konstanz (UKN) Leist Lab Neural Crest Cell Migration Assay in human induced IMR90 Pluripotent Stem Cells (UKN2) (AID 2284204); details: actives raise or lower the signal
# Outline: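 iPSC-derived IMR90 neural crest cells seeded around stoppers on PLO/laminin/fibronectin; migration started in N2-S medium with EGF/FGF, compounds added after 24 h for 24 h. Migration into cell-free area imaged after calcein-AM/Hoechst staining; bidirectional fit versus DMSO.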
# [4] = UKN4_HCS_LUHMES_neurite_outgrowth: University of Konstanz (UKN) Leist Lab Neurite Outgrowth Assay in human LUHMES cells (UKN4) (AID 2284206); details: actives raise or lower the signal
# Outline: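 LUHMES neuronal precursors differentiated 2 days, replated without cAMP/GDNF, then exposed to chemicals for 24 h. Neurite area imaged by high-content microscopy after calcein-AM staining; Hoechst H-33342 marks viability. Bidirectional fit versus DMSO.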
Compound,outcome [1],AC50 [2],AC50 [3],AC50 [4],outcome [3]
Oc1c(Cl)cc(Cl)c(Cl)c1Cc1c(O)c(Cl)cc(Cl)c1Cl,inactive,78 µM (active),0.885 µM (active),7.47 µM (active),–
COCCOCCOCCO,–,–,–,–,inactive
